About 2,000 (36%) of roughly 5,500 compounds were called active. Inconclusive results (about 18%) are left out. No stated cut-off is given here; in the data, active means normalized growth mostly below about 0.91 (no sharp cut-off); inconclusive means no clear call, values can overlap the other calls; inactive means mostly above about 0.92. This is one part of the list.
Test: chemical genetic growth profiling, strain panel (AID 1159580);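 further: tested at 20 µM; growth read once vehicle control cultures reached saturation at 30 °C; 1 = growth at the plate median or of vehicle wells; lower values mean less growth of the strain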
Conditions: growth OD

Measured: normalized growth

Nc1c(Br)cc(Br)cc1CNC1CCC(O)CC1 (stereo not given)
inactive: S. cerevisiae deletion strains, locus YJR066W, strain TOR1, hits give low values 0.936 | S. cerevisiae deletion strains, locus YKL009W, strain mrt4, hits give low values 0.985 | S. cerevisiae deletion strains, locus YKL068W, hits give low values 0.997 | S. cerevisiae deletion strains, locus YKL085W, strain MDH1 (second series), hits give low values 1 | S. cerevisiae deletion strains, locus YKL085W, strain MDH1, hits give low values 1 | S. cerevisiae deletion strains, locus YKL160W, strain elf1, hits give low values 1 | S. cerevisiae deletion strains, locus YKL190W, strain CNB1, hits give low values 1.01 | S. cerevisiae deletion strains, locus YKR001C, strain vps1, hits give low values 0.994 | S. cerevisiae deletion strains, locus YKR026C, strain gcn3, hits give low values 1.01 | S. cerevisiae deletion strains, locus YKR091W, strain srl3, hits give low values 1.02 | S. cerevisiae deletion strains, locus YLL001W, strain dnm1, hits give low values 1.02 | S. cerevisiae deletion strains, locus YLL026W, hits give low values 1.01 | S. cerevisiae deletion strains, locus YLL041C, strain sdh2, hits give low values 0.993 | S. cerevisiae deletion strains, locus YLR027C, strain aat2, hits give low values 0.997 | S. cerevisiae deletion strains, locus YLR039C, strain RIC1, hits give low values 1.03 | S. cerevisiae deletion strains, locus YLR058C, strain SHM2, hits give low values 1 | S. cerevisiae deletion strains, locus YLR102C, strain apc9, hits give low values 1.01 | S. cerevisiae deletion strains, locus YLR113W, strain HOG1, hits give low values 1.07 | S. cerevisiae deletion strains, locus YLR221C, strain rsa3, hits give low values 1.01 | S. cerevisiae deletion strains, locus YLR258W, strain gsy2, hits give low values 1 | S. cerevisiae deletion strains, locus YLR262C, strain YPT6 (second series), hits give low values 0.974 | S. cerevisiae deletion strains, locus YLR262C, strain YPT6, hits give low values 1.04 | S. cerevisiae deletion strains, locus YLR268W, strain sec22, hits give low values 0.982 | S. cerevisiae deletion strains, locus YLR320W, strain mms22, hits give low values 1.03 | S. cerevisiae deletion strains, locus YLR330W, strain CHS5, hits give low values 1.01 | S. cerevisiae deletion strains, locus YLR342W, strain FKS1 (second series), hits give low values 1.01 | S. cerevisiae deletion strains, locus YLR342W, strain FKS1, hits give low values 1.02 | S. cerevisiae deletion strains, locus YLR357W, strain rsc2, hits give low values 1.03 | S. cerevisiae deletion strains, locus YLR370C, strain arc18, hits give low values 0.997 | S. cerevisiae deletion strains, locus YLR371W, strain rom2, hits give low values 1.01 | S. cerevisiae deletion strains, locus YLR384C, strain iki3, hits give low values 1.01 | S. cerevisiae deletion strains, locus YLR418C, strain cdc73, hits give low values 0.949 | S. cerevisiae deletion strains, locus YML016C, strain PPZ1, hits give low values 1 | S. cerevisiae deletion strains, locus YML032C, strain rad52, hits give low values 0.996 | S. cerevisiae deletion strains, locus YML120C, strain ndi1, hits give low values 1.05 | S. cerevisiae deletion strains, locus YML124C, strain tub3, hits give low values 0.996 | S. cerevisiae deletion strains, locus YMR058W, strain fet3, hits give low values 1.02 | S. cerevisiae deletion strains, locus YMR078C, strain ctf18, hits give low values 1.01 | S. cerevisiae deletion strains, locus YMR125W, strain sto1, hits give low values 1.01 | S. cerevisiae deletion strains, locus YMR129W, hits give low values 1.02 | S. cerevisiae deletion strains, locus YMR205C, strain PFK2, hits give low values 1 | S. cerevisiae deletion strains, locus YMR223W, strain ubp8, hits give low values 0.991 | S. cerevisiae deletion strains, locus YMR231W, strain pep5, hits give low values 1.02 | S. cerevisiae deletion strains, locus YMR307W, strain GAS1, hits give low values 1.12 | S. cerevisiae deletion strains, locus YNL067W, strain RPL9B, hits give low values 0.994 | S. cerevisiae deletion strains, locus YNL071W, strain lat1, hits give low values 1.01 | S. cerevisiae deletion strains, locus YNL128W, strain TEP1, hits give low values 1.02 | S. cerevisiae deletion strains, locus YNL153C, strain GIM3, hits give low values 0.99 | S. cerevisiae deletion strains, locus YNL183C, strain NPR1, hits give low values 0.981 | S. cerevisiae deletion strains, locus YNL209W, strain ssb2, hits give low values 1 | S. cerevisiae deletion strains, locus YNL233W, strain BNI4, hits give low values 0.991 | S. cerevisiae deletion strains, locus YNL248C, strain rpa49, hits give low values 1 | S. cerevisiae deletion strains, locus YNL250W, strain rad50, hits give low values 0.994 | S. cerevisiae deletion strains, locus YNL271C, strain bni1, hits give low values 1 | S. cerevisiae deletion strains, locus YNL298W, strain CLA4, hits give low values 1.03 | S. cerevisiae deletion strains, locus YNL307C, strain MCK1, hits give low values 1.01 | S. cerevisiae deletion strains, locus YNL322C, strain KRE1 (second series), hits give low values 1.02 | S. cerevisiae deletion strains, locus YNL322C, strain KRE1, hits give low values 1 | S. cerevisiae deletion strains, locus YNR049C, strain mso1, hits give low values 0.987 | S. cerevisiae deletion strains, locus YNR052C, strain pop2, hits give low values 1 | S. cerevisiae deletion strains, locus YOL006C, strain TOP1, hits give low values 0.95 | S. cerevisiae deletion strains, locus YOL012C, strain htz1 0.731 | S. cerevisiae deletion strains, locus YOL147C, strain pex11, hits give low values 0.998 | S. cerevisiae deletion strains, locus YOR001W, strain rrp6, hits give low values 0.996 | S. cerevisiae deletion strains, locus YOR061W, strain CKA2, hits give low values 1.01 | S. cerevisiae deletion strains, locus YOR069W, strain VPS5, hits give low values 1 | S. cerevisiae deletion strains, locus YOR070C, strain gyp1, hits give low values 1 | S. cerevisiae deletion strains, locus YOR080W, strain dia2, hits give low values 1.02 | S. cerevisiae deletion strains, locus YOR083W, strain WHI5, hits give low values 0.997 | S. cerevisiae deletion strains, locus YOR106W, strain vam3, hits give low values 1.02 | S. cerevisiae deletion strains, locus YOR136W, strain idh2, hits give low values 0.995 | S. cerevisiae deletion strains, locus YOR144C, strain elg1, hits give low values 0.994 | S. cerevisiae deletion strains, locus YOR184W, strain ser1, hits give low values 0.992 | S. cerevisiae deletion strains, locus YOR231W, strain MKK1, hits give low values 1.06 | S. cerevisiae deletion strains, locus YOR265W, strain rbl2, hits give low values 1.01 | S. cerevisiae deletion strains, locus YOR270C, strain vph1, hits give low values 1.01 | S. cerevisiae deletion strains, locus YOR290C, strain snf2, hits give low values 0.984 | S. cerevisiae deletion strains, locus YOR316C, strain cot1, hits give low values 1 | S. cerevisiae deletion strains, locus YPL051W, strain arl3, hits give low values 1.01 | S. cerevisiae deletion strains, locus YPL055C, strain LGE1, hits give low values 0.978 | S. cerevisiae deletion strains, locus YPL078C, strain atp4, hits give low values 0.999 | S. cerevisiae deletion strains, locus YPL106C, strain sse1, hits give low values 1.03 | S. cerevisiae deletion strains, locus YPL240C, strain hsp82, hits give low values 1.01 | S. cerevisiae deletion strains, locus YPL256C, strain CLN2, hits give low values 1.06 | S. cerevisiae deletion strains, locus YPR119W, strain clb2, hits give low values 1 | S. cerevisiae deletion strains, locus YPR141C, strain kar3, hits give low values 0.99 | S. cerevisiae deletion strains, locus YPR163C, strain tif3, hits give low values 1 | S. cerevisiae deletion strains, locus YPR167C, strain met16, hits give low values 0.998 | S. cerevisiae deletion strains, strain wtn01, hits give low values 1 | S. cerevisiae strains, strain wild type, hits give low values 1.01

From PubChem BioAssay AID1159580 (chemical genetic matrix, 2015)
